Test results as given in PubChem BioAssay (NCATS).
Records with an inconclusive call do not appear. Activity calls are given as the source filed them. The call rests on the fitted dose curve; in most records, active means well fitted curve in the direction sought with a large enough effect; inconclusive means small, poorly fitted or top-dose-only effect, or another doubt; inactive means no such curve, though single readings can be large; an effect the other way counts as inactive or inconclusive.

Legend:
[1] = Quantitative High-Throughput drug screen in 47 multiple myeloma cell lines against the NCATS MIPE library collection: KMS26_JCRB cell viability assay (AID 1918975); further: nearly all actives have a fitted effect of over 45% in size
Method in brief: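 Myeloma cell lines, 500 cells per well, exposed to MIPE 4.0 library compounds for 48 h at 37C, 5% CO2. Viability from ATP by CellTiter-Glo luminescence; normalised to DMSO (100%) and media-only (0%) wells.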

[2] = Quantitative High-Throughput drug screen in 47 multiple myeloma cell lines against the NCATS MIPE library collection: MMM1_PLB cell viability assay (AID 1918976); further: nearly all actives have a fitted effect of over 35% in size
Method in brief: (§1)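 Viability after 48 h drug exposure was measured as ATP-dependent luminescence. Cells, 500 per well, sat at 37 °C under 5% CO2; DMSO wells set 100%, media-only wells 0%.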

[3] = Quantitative High-Throughput drug screen in 47 multiple myeloma cell lines against the NCATS MIPE library collection: MOLP8_DSMZ cell viability assay (AID 1918977); further: nearly all actives have a fitted effect of over 45% in size
Method in brief: as §1

[4] = Quantitative High-Throughput drug screen in 47 multiple myeloma cell lines against the NCATS MIPE library collection: OCIMY1_PLB cell viability assay (AID 1918979); further: nearly all actives have a fitted effect of over 35% in size; on viability: series mostly up to about 46 µM
Method in brief: as §1

[5] = Quantitative High-Throughput drug screen in 47 multiple myeloma cell lines against the NCATS MIPE library collection: MM1S_ATCC cell viability assay (AID 1918980); further: nearly all actives have a fitted effect of over 45% in size
Method in brief: as §1

[6] = Quantitative High-Throughput drug screen in 47 multiple myeloma cell lines against the NCATS MIPE library collection: MM1R_ATCC cell viability assay (AID 1918981); further: nearly all actives have a fitted effect of over 35% in size
Method in brief: as §1

[7] = Quantitative High-Throughput drug screen in 47 multiple myeloma cell lines against the NCATS MIPE library collection: LP1_DSMZ cell viability assay (AID 1918982); further: nearly all actives have a fitted effect of over 35% in size
Method in brief: as §1

[8] = Quantitative High-Throughput drug screen in 47 multiple myeloma cell lines against the NCATS MIPE library collection: KMS28PE_JCRB cell viability assay (AID 1918983); further: nearly all actives have a fitted effect of over 35% in size
Method in brief: as §1

[9] = Quantitative High-Throughput drug screen in 47 multiple myeloma cell lines against the NCATS MIPE library collection: NCIH929_DSMZ cell viability assay (AID 1918978); further: nearly all actives have a fitted effect of over 35% in size
Method in brief: as §1
Potency means the concentration at half of the fitted maximal effect.

Structure (SMILES)	Potency [1]	Potency [2]	Potency [3]	Potency [4]	Potency [5]	Potency [6]	Potency [7]	Potency [8]	Potency [9]
CN1CCC(COc2cnc(-c3cccc(Cn4nc(-c5cccc(C#N)c5)ccc4=O)c3)nc2)CC1	0.235 µM (active)	0.059 µM (active)	inactive	inactive	0.0743 µM (active)	18.7 µM (active)	18.7 µM (active)	inactive	–
C[C@H](CCC(=O)O)[C@H]1CC[C@H]2[C@H]3[C@@H](CC[C@]12C)[C@@]1(C)CC[C@@H](O)C[C@H]1C[C@@H]3O	inactive	1.66 µM (active)	–	inactive	inactive	inactive	16.6 µM (active)	inactive	inactive
CN1CC(=O)NC1=NC(=O)Nc1cccc(Cl)c1	18.7 µM (active)	20.9 µM (active)	10.5 µM (active)	–	–	18.7 µM (active)	14.8 µM (active)	inactive	16.6 µM (active)
OC[C@H]1O[C@@H](O[C@H]2[C@@H](O)[C@@](O)(CO)O[C@@H]2CO)[C@H](O)[C@@H](O)[C@@H]1O	inactive	3.72 µM (active)	–	inactive	inactive	inactive	inactive	inactive	inactive
COc1cc([C@H]2Oc3cc([C@H]4Oc5cc(O)cc(O)c5C(=O)[C@H]4O)ccc3O[C@H]2CO)ccc1O	16.6 µM (active)	7.43 µM (active)	–	20.9 µM (active)	9.35 µM (active)	23.5 µM (active)	–	20.9 µM (active)	23.5 µM (active)
CC(C)CN(C[C@@H](O)[C@H](Cc1ccccc1)NC(=O)O[C@H]1CO[C@H]2OCC[C@H]21)S(=O)(=O)c1ccc(N)cc1	3.32 µM (active)	20.9 µM (active)	inactive	inactive	2.35 µM (active)	1.32 µM (active)	3.72 µM (active)	20.9 µM (active)	–
CCCCC[C@H](O)C=C[C@H]1[C@H](O)CC(=O)[C@H]1CCCCCCC(=O)O	inactive	8.33 µM (active)	–	inactive	3.32 µM (active)	inactive	inactive	inactive	inactive
COc1ccc2nc3cc(Cl)ccc3c(Nc3cc(CN4CCCC4)c(O)c(CN4CCCC4)c3)c2n1	16.6 µM (active)	14.8 µM (active)	16.6 µM (active)	–	20.9 µM (active)	–	20.9 µM (active)	–	–
Cc1ccc(C(=O)N(CCCN)[C@@H](c2oc3cc(Cl)ccc3c(=O)c2Cc2ccccc2)C(C)C)cc1	26.4 µM (active)	23.5 µM (active)	–	–	–	–	–	–	8.33 µM (active)
COc1ccc(-c2cc3nccn3c(Nc3ncccc3C(N)=O)n2)cc1OC	10.5 µM (active)	10.5 µM (active)	3.72 µM (active)	–	14.8 µM (active)	–	3.32 µM (active)	5.9 µM (active)	–
Cc1cnc(CNC(=O)c2c(=O)c3ccc(N4CCCN(C)CC4)nc3n3c2sc2ccccc23)cn1	12.9 µM (active)	9.11 µM (active)	9.11 µM (active)	–	–	7.24 µM (active)	–	12.9 µM (active)	–
CC(C)N(CCCNC(=O)Nc1ccc(C(C)(C)C)cc1)C[C@H]1O[C@@H](n2cc(Br)c3c(N)ncnc32)[C@H](O)[C@H]1O	26.4 µM (active)	18.7 µM (active)	18.7 µM (active)	–	23.5 µM (active)	20.9 µM (active)	23.5 µM (active)	14.8 µM (active)	23.5 µM (active)
COc1c(C)cnc(Cn2cnc3c(Cl)nc(N)nc32)c1C	0.209 µM (active)	0.935 µM (active)	0.0935 µM (active)	–	0.332 µM (active)	0.235 µM (active)	–	0.235 µM (active)	–
c1ccc(-c2oc3ncnc(NC[C@@H]4CCCO4)c3c2-c2ccccc2)cc1	18.7 µM (active)	20.9 µM (active)	–	inactive	18.7 µM (active)	23.5 µM (active)	–	26.4 µM (active)	inactive
O[C@@H](COc1cccc2ncccc12)CN1CCN(C2c3ccccc3[C@@H]3[C@H](c4ccccc42)C3(F)F)CC1 (some centres undefined)	20.9 µM (active)	26.4 µM (active)	23.5 µM (active)	–	7.43 µM (active)	18.7 µM (active)	–	23.5 µM (active)	11.8 µM (active)
CCCCCOC(=O)Nc1nc(=O)n([C@@H]2O[C@H](C)[C@@H](O)C2O)cc1F (some centres undefined)	inactive	inactive	inactive	inactive	–	inactive	inactive	inactive	–
O=S(=O)(O)c1ccc2cc(N=Nc3cc(S(=O)(=O)O)c4cccnc4c3O)ccc2c1	20.9 µM (active)	3.72 µM (active)	–	inactive	13.2 µM (active)	20.9 µM (active)	–	18.7 µM (active)	7.43 µM (active)
CC1(C)[C@H]2CC[C@]3(C)[C@@H](C(=O)C=C4[C@@H]5C[C@@](C)(C(=O)O)CC[C@]5(C)CC[C@]43C)[C@@]2(C)CC[C@@H]1O	inactive	3.72 µM (active)	–	inactive	inactive	inactive	inactive	18.7 µM (active)	inactive
CN1C(=O)C(Cc2c[nH]c3ccccc23)NC1=S (centres undefined)	inactive	11.8 µM (active)	inactive	–	inactive	inactive	inactive	inactive	–
OC(c1cc(C(F)(F)F)nc2c(C(F)(F)F)cccc12)C1CCCCN1 (centres undefined)	29.6 µM (active)	23.5 µM (active)	23.5 µM (active)	–	–	–	18.7 µM (active)	26.4 µM (active)	20.9 µM (active)
C[C@H]1COC2=C1C(=O)C(=O)c1c2ccc2c1CCCC2(C)C	29.6 µM (active)	13.2 µM (active)	20.9 µM (active)	inactive	26.4 µM (active)	20.9 µM (active)	18.7 µM (active)	–	–
Clc1ccc(C2(c3ccc(-c4cn[nH]c4)cc3)CCNCC2)cc1	20.9 µM (active)	1.48 µM (active)	20.9 µM (active)	–	–	10.5 µM (active)	23.5 µM (active)	14.8 µM (active)	–
